From PubChem BioAssay AID1456 (Vanderbilt High Throughput Screening Facility, 2008)
Screen size: about 190,000 compounds; about 4,100 (2.2%) were called active.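 How the source made its calls: active means thallium flux slope and its plate-corrected score both differing from the plate sample mean at a set confidence after two filtering rounds, in either direction; inactive means the rest.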 Many of the other results were omitted from the sample, so actives are more common in it than they were.

Each compound was assayed against Solute carrier family 12 member 5 (Homo sapiens) (UniProt Q9H2X9) (assay: KCC2 cotransporter modulators, thallium flux, primary screen, cell-based, HEK293 KCC2, FluoZin-2 fluorescence, MLSMR (AID 1456;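 further: slope of fluorescence scaled to starting intensity during 10 to 20 s after thallium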)). Conditions: KCC2 cells, thallium flux FluoZin-2 fluorescence; at 10 µM.
Chain of Solute carrier family 12 member 5 (Homo sapiens) (Q9H2X9 whole entry, looked up): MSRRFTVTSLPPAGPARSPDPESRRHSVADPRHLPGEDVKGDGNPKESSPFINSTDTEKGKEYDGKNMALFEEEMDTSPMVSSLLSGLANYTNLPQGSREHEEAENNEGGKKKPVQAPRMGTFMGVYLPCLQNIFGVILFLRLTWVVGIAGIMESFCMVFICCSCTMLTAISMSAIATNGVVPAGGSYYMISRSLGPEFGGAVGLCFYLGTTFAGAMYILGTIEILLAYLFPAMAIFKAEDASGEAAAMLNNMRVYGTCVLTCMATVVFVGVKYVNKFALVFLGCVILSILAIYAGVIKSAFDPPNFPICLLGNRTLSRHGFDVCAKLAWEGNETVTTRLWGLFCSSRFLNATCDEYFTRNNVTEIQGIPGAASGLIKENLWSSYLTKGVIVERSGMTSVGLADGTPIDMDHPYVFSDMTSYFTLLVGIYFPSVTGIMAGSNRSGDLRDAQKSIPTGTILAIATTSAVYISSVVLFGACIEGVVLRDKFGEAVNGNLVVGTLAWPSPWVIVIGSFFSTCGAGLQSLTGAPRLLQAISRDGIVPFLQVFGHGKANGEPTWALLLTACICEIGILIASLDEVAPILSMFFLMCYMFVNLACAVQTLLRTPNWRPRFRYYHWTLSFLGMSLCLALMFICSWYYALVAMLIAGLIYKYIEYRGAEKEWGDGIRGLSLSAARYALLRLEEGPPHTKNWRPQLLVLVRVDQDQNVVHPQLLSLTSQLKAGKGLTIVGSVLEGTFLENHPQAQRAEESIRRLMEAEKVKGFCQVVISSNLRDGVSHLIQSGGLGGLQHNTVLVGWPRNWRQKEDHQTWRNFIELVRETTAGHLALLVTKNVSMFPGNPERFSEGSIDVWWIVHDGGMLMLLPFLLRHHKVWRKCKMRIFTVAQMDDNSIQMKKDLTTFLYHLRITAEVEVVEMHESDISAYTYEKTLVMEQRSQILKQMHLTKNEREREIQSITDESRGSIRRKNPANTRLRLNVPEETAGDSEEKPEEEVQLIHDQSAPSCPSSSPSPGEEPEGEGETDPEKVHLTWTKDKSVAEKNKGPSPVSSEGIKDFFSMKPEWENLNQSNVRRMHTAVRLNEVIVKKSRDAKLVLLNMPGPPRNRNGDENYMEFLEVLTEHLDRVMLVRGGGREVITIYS
With `CC(C)(C)c1cc(C(=O)NN)n(Cc2ccc(Cl)cc2Cl)n1` the B-score of Tl+ flux slope (higher = more flux/activation; lower = inhibition) was -0.315 (inactive). For `O=c1[nH]c2cccnc2n1-c1ccc([N+](=O)[O-])cc1`, the B-score of Tl+ flux slope (higher = more flux/activation; lower = inhibition) was 1.09 (inactive). In the case of `COC(=O)c1ccc(COc2cc([N+](=O)[O-])cc3cccnc23)cc1`, the B-score of Tl+ flux slope (higher = more flux/activation; lower = inhibition) is reported as 0.95 (inactive). For `O=C(NNC(=O)C1C2CCC(C2)C1C(=O)O)c1ccc(Cl)cc1` (stereo not drawn), the B-score of Tl+ flux slope (higher = more flux/activation; lower = inhibition) was -1.3 (inactive). In the case of `COc1cccc(NC(=O)C(Sc2nnnn2C)c2ccccc2)c1` (stereo not drawn), the B-score of Tl+ flux slope (higher = more flux/activation; lower = inhibition) is reported as -0.113 (inactive). With `Cc1ccc(S(=O)(=O)N(CC(=O)N2CCc3ccccc3C2)c2cccc(Cl)c2)cc1` the B-score of Tl+ flux slope (higher = more flux/activation; lower = inhibition) was -1.52 (inactive). For `COc1ccc2c(c1)c1ncn(Cc3ccccn3)c(=O)c1n2C`, the B-score of Tl+ flux slope (higher = more flux/activation; lower = inhibition) was -0.189 (inactive). With `CCCCCCCC(=O)OC(CN1CCCCCC1)CN1CCCC1=O` (stereo not drawn) the B-score of Tl+ flux slope (higher = more flux/activation; lower = inhibition) was -0.767 (inactive). `CC(C)C(NC(=O)c1ccc(Cl)cc1)C(=O)O` (stereo not drawn) was tested, and the B-score of Tl+ flux slope (higher = more flux/activation; lower = inhibition) was 1.28 (inactive). `O=C(Nc1ccccc1)c1ccc2c(c1)OCO2` was tested, and the B-score of Tl+ flux slope (higher = more flux/activation; lower = inhibition) was 1.15 (inactive). In the case of `Cc1ccc(/C=N/NC(=O)CNC(=O)COc2ccccc2)o1`, the B-score of Tl+ flux slope (higher = more flux/activation; lower = inhibition) is reported as 1.42 (inactive). `CCOC(=O)C1=C(NC(=S)NC(=O)c2ccccc2)c2ccccc2CC1(C)C` was tested, and the B-score of Tl+ flux slope (higher = more flux/activation; lower = inhibition) was 3.94 (active). `Cc1onc(-c2ccccc2)c1C(=O)N1CCOCC1` was tested, and the B-score of Tl+ flux slope (higher = more flux/activation; lower = inhibition) was 0.00257 (inactive). In the case of `COc1ccc(OCCC(=O)c2ccc(OC)cc2)cc1`, the B-score of Tl+ flux slope (higher = more flux/activation; lower = inhibition) is reported as 0.534 (inactive). With `Cc1cc(OCCCN2CCN(Cc3ccccc3)CC2)ccc1[N+](=O)[O-]` the B-score of Tl+ flux slope (higher = more flux/activation; lower = inhibition) was -0.489 (inactive). With `CCC(=O)NC(=Nc1nc2ccccc2s1)NC(=O)CC` the B-score of Tl+ flux slope (higher = more flux/activation; lower = inhibition) was 41 (active). With `COc1cccc(Nc2nc(N)c([N+](=O)[O-])c(NCc3ccco3)n2)c1` the B-score of Tl+ flux slope (higher = more flux/activation; lower = inhibition) was -0.0593 (inactive). `Cc1cccc(NC(=S)Nc2ccc(Br)cc2)c1` was tested, and the B-score of Tl+ flux slope (higher = more flux/activation; lower = inhibition) was 0.311 (inactive). `COc1ccc(/C=C(/CC(=O)Nc2ccc(C)cc2)c2nc3ccccc3s2)cc1` was tested, and the B-score of Tl+ flux slope (higher = more flux/activation; lower = inhibition) was -0.666 (inactive). `Cc1c(NC(=O)CSc2cccc3cccnc23)c(=O)n(-c2ccccc2)n1C` was tested, and the B-score of Tl+ flux slope (higher = more flux/activation; lower = inhibition) was 4.92 (active). `Cc1ccc(NC(=O)/C(=C/c2ccc([N+](=O)[O-])cc2)NC(=O)c2ccccc2)cc1` was tested, and the B-score of Tl+ flux slope (higher = more flux/activation; lower = inhibition) was -1.36 (inactive). With `O=C(O)CCSc1nnc(-c2ccccc2)n1-c1ccccc1` the B-score of Tl+ flux slope (higher = more flux/activation; lower = inhibition) was 0.407 (inactive). With `O=C(Cn1cnc2cc([N+](=O)[O-])ccc2c1=O)NC(=O)NCc1ccccc1` the B-score of Tl+ flux slope (higher = more flux/activation; lower = inhibition) was -0.182 (inactive). In the case of `O=C(O)c1ccccc1-c1ccccc1C(=O)Nc1cccc2ccccc12`, the B-score of Tl+ flux slope (higher = more flux/activation; lower = inhibition) is reported as -0.144 (inactive). With `Cc1ccc2nc(SCc3nnc(-c4ccccc4[N+](=O)[O-])o3)c(C#N)cc2c1` the B-score of Tl+ flux slope (higher = more flux/activation; lower = inhibition) was 0.799 (inactive). For `O=C(Nc1nnc(C2CC2)s1)C1=NN(C2CCS(=O)(=O)C2)C(=O)CC1` (stereo not drawn), the B-score of Tl+ flux slope (higher = more flux/activation; lower = inhibition) was 0.0275 (inactive). For `COCCNc1nc(-n2nc(C)cc2C)nc2sc3c(c12)CCCC3`, the B-score of Tl+ flux slope (higher = more flux/activation; lower = inhibition) was -4.01 (active). `Cc1cccc(OCc2ccc(C(=O)Nc3ccc(F)cc3)cc2)c1` was tested, and the B-score of Tl+ flux slope (higher = more flux/activation; lower = inhibition) was 0.491 (inactive). In the case of `O=c1c2ccccc2[nH]c(=S)n1CCN1CCC(=C(c2ccc(F)cc2)c2ccc(F)cc2)CC1`, the B-score of Tl+ flux slope (higher = more flux/activation; lower = inhibition) is reported as 8.36 (active). `CCC(CC)NC(=O)CSc1nnc(-c2c[nH]c3ccccc23)o1` was tested, and the B-score of Tl+ flux slope (higher = more flux/activation; lower = inhibition) was -3.08 (active). For `Cc1ccc(C(=O)NNc2ncnc3ccccc23)cc1`, the B-score of Tl+ flux slope (higher = more flux/activation; lower = inhibition) was 0.377 (inactive). For `O=C(c1ccc(OC2CCN(C(=O)c3cccnc3)CC2)cc1)N1CCCCCC1`, the B-score of Tl+ flux slope (higher = more flux/activation; lower = inhibition) was 0.182 (inactive). In the case of `Cc1cc(=O)[nH]c(SCC(N)=O)c1C#N`, the B-score of Tl+ flux slope (higher = more flux/activation; lower = inhibition) is reported as 0.485 (inactive). With `CC(C)(C)C(=O)NNC(=O)c1ccc(Oc2cc(Cl)cc(Cl)c2)o1` the B-score of Tl+ flux slope (higher = more flux/activation; lower = inhibition) was 4.1 (inactive). In the case of `Nc1nc(NCC2CCCO2)nc(Nc2ccccc2F)c1[N+](=O)[O-]` (stereo not drawn), the B-score of Tl+ flux slope (higher = more flux/activation; lower = inhibition) is reported as 0.249 (inactive). `O=c1c(-c2ccc3c(c2)OCCO3)c(C(F)(F)F)oc2cc(O)cc(O)c12` was tested, and the B-score of Tl+ flux slope (higher = more flux/activation; lower = inhibition) was -2.89 (active). In the case of `COc1ccc(NS(=O)(=O)c2ccc(N3CCOCC3)c(NC(=O)c3ccccc3Br)c2)cc1`, the B-score of Tl+ flux slope (higher = more flux/activation; lower = inhibition) is reported as -1.53 (inactive). For `Cc1csc(NC(=O)CSc2ccc(-c3ccc(F)cc3)nn2)n1`, the B-score of Tl+ flux slope (higher = more flux/activation; lower = inhibition) was -4.45 (inactive). `COc1cccc(NC(=S)NC(=O)c2c(Cl)c(C)nn2C)c1` was tested, and the B-score of Tl+ flux slope (higher = more flux/activation; lower = inhibition) was 39.2 (active). In the case of `O=C(Cc1csc(Nc2nc(=S)[nH]c3ccccc23)n1)NCCCN1CCN(c2cccc(Cl)c2)CC1`, the B-score of Tl+ flux slope (higher = more flux/activation; lower = inhibition) is reported as 18.7 (active). `S=C(Cc1ccc(Cl)cc1)N1CCOCC1` was tested, and the B-score of Tl+ flux slope (higher = more flux/activation; lower = inhibition) was 0.203 (inactive). `CCN(CC(=O)Nc1cccc(S(N)(=O)=O)c1)Cc1nc2ccccc2c(=O)[nH]1` was tested, and the B-score of Tl+ flux slope (higher = more flux/activation; lower = inhibition) was 1.06 (inactive). For `CCn1c(=O)cc(OCC(=O)NCCCN2CCN(c3cccc(Cl)c3)CC2)c2ccccc21`, the B-score of Tl+ flux slope (higher = more flux/activation; lower = inhibition) was -4.58 (inactive). In the case of `Cn1cc(S(=O)(=O)NC(c2ccccc2)c2ccccc2)c(=O)n(C)c1=O`, the B-score of Tl+ flux slope (higher = more flux/activation; lower = inhibition) is reported as 1.52 (inactive). For `COc1ccc(N2C(=O)CC(Nc3ccc(F)cc3)C2=O)c([N+](=O)[O-])c1` (stereo not drawn), the B-score of Tl+ flux slope (higher = more flux/activation; lower = inhibition) was -1.31 (inactive). `O=C(NCCCN1CCOCC1)c1ccc(N2CCCC2)c([N+](=O)[O-])c1` was tested, and the B-score of Tl+ flux slope (higher = more flux/activation; lower = inhibition) was -0.0166 (inactive). For `Fc1cc(F)c2nc(Nc3nc4c(F)cccc4s3)sc2c1`, the B-score of Tl+ flux slope (higher = more flux/activation; lower = inhibition) was 69.3 (active). `CCCNc1ncnc2sc(C)c(C)c12` was tested, and the B-score of Tl+ flux slope (higher = more flux/activation; lower = inhibition) was -0.897 (inactive). `COc1ccc(C(=O)NNc2cc(C)nc(NNC(=O)c3ccc(OC)cc3)n2)cc1` was tested, and the B-score of Tl+ flux slope (higher = more flux/activation; lower = inhibition) was -0.94 (inactive). In the case of `O=c1[nH]n(-c2cccc(Cl)c2)c2ncccc12`, the B-score of Tl+ flux slope (higher = more flux/activation; lower = inhibition) is reported as 0.268 (inactive). In the case of `CCn1cc(C(=O)NCCCN2CCCCCC2)c(=O)c2cc(S(=O)(=O)N3CCc4ccccc4C3)ccc21`, the B-score of Tl+ flux slope (higher = more flux/activation; lower = inhibition) is reported as 0.575 (inactive). For `Cc1nnc(SCC(=O)N2CCc3ccccc3C2)s1`, the B-score of Tl+ flux slope (higher = more flux/activation; lower = inhibition) was 0.173 (inactive). For `CC(=O)Nc1ccc(S(=O)(=O)NC2(C(F)(F)F)C(=O)NC(C)=C2C#N)cc1` (stereo not drawn), the B-score of Tl+ flux slope (higher = more flux/activation; lower = inhibition) was -0.983 (inactive). In the case of `Cc1nc2cc(NC(=O)Nc3cccc(F)c3)ccc2n1C`, the B-score of Tl+ flux slope (higher = more flux/activation; lower = inhibition) is reported as 0.703 (inactive). `O=C(Oc1cccnc1)c1cc2ccccc2oc1=O` was tested, and the B-score of Tl+ flux slope (higher = more flux/activation; lower = inhibition) was 0.0371 (inactive). `O=C(Nc1nc2c(F)cc(F)cc2s1)C1COc2ccccc2O1` (stereo not drawn) was tested, and the B-score of Tl+ flux slope (higher = more flux/activation; lower = inhibition) was 67.4 (active). In the case of `CN1CCN(c2ncc3c(n2)CC(c2ccccc2F)CC3=O)CC1` (stereo not drawn), the B-score of Tl+ flux slope (higher = more flux/activation; lower = inhibition) is reported as -1.12 (inactive). With `CSC1=N/C(=C\c2ccc3c(c2)OCO3)C(=O)S1` the B-score of Tl+ flux slope (higher = more flux/activation; lower = inhibition) was -0.302 (inactive). For `CC(C)CCN1NC2(CCC(C)CC2)NC1=S` (stereo not drawn), the B-score of Tl+ flux slope (higher = more flux/activation; lower = inhibition) was 1.32 (inactive). `COc1cccc(C(=O)n2ccc(-c3cccs3)n2)c1` was tested, and the B-score of Tl+ flux slope (higher = more flux/activation; lower = inhibition) was 0.604 (inactive). For `COc1cccc(NC(=O)C(Sc2nc3ccccc3c(=O)n2CC(C)C)c2ccccc2)c1` (stereo not drawn), the B-score of Tl+ flux slope (higher = more flux/activation; lower = inhibition) was 7.69 (active). For `Oc1c(Cl)cc(Cl)c(Cl)c1Cc1c(O)c(Cl)cc(Cl)c1Cl`, the B-score of Tl+ flux slope (higher = more flux/activation; lower = inhibition) was 19.9 (active). In the case of `CN(C)S(=O)(=O)c1ccc(Cl)c(NC(=O)COC(=O)CC(NC(N)=O)c2ccc(Cl)cc2)c1` (stereo not drawn), the B-score of Tl+ flux slope (higher = more flux/activation; lower = inhibition) is reported as -0.372 (inactive).
